In PubChem BioAssay AID1159580 (chemical genetic matrix, 2015):
Values joined by “and” are separate entries in the source; they are usually repeats but may differ in a detail not shown here. Identical values can stand only once. Screen size: about 5,500 compounds; about 2,000 (36%) were called active. Inconclusive results (about 18%) are left out. No stated cut-off is given here; in the data, active means normalized growth mostly below about 0.91 (no sharp cut-off); inconclusive means no clear call, values can overlap the other calls; inactive means mostly above about 0.92. Some of the results follow.

Test: chemical genetic growth profiling, strain panel (AID 1159580);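 further: tested at 20 µM; growth read once vehicle control cultures reached saturation at 30 °C; 1 = growth at the plate median or of vehicle wells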
Conditions: S. cerevisiae deletion strains, growth OD

Measured: normalized growth

COc1ccc([C@@H]2CC(=O)c3c(O)cc(O)cc3O2)cc1O
inactive: locus YAL013W, strain DEP1, stronger effect = lower value 1.03 | locus YAL021C, strain ccr4, stronger effect = lower value 0.976 | locus YAL026C, strain drs2, stronger effect = lower value 0.978 | locus YAL030W, strain snc1, stronger effect = lower value 0.982 | locus YBL061C, strain skt5, stronger effect = lower value 0.977 | locus YBR009C, strain hhf1, stronger effect = lower value 0.983 | locus YBR021W, strain FUR4, stronger effect = lower value 1 | locus YBR023C, strain chs3, stronger effect = lower value 0.976 | locus YBR171W, strain sec66, stronger effect = lower value 0.999 | locus YBR229C, strain ROT2, stronger effect = lower value 1 | locus YBR231C, strain swc5, stronger effect = lower value 0.989 | locus YBR279W, strain paf1, stronger effect = lower value 0.982 | locus YCL011C, strain gbp2, stronger effect = lower value 0.975 | locus YCL016C, strain dcc1, stronger effect = lower value 0.961 | locus YCL029C, strain bik1, stronger effect = lower value 1.02 | locus YCL061C, strain MRC1, stronger effect = lower value 0.978 | locus YCL069W, strain vba3, stronger effect = lower value 0.99 | locus YCR088W, strain abp1, stronger effect = lower value 0.977 | locus YDL005C, strain med2, stronger effect = lower value 0.978 | locus YDL035C, strain GPR1, stronger effect = lower value 0.971 | locus YDL040C, strain nat1, stronger effect = lower value 0.986 | locus YDL074C, strain BRE1, stronger effect = lower value 1 | locus YDL101C, strain DUN1, stronger effect = lower value 1.01 | locus YDL185W, strain tfp1, stronger effect = lower value 1.01 | locus YDL192W, strain arf1, stronger effect = lower value 1 | locus YDR001C, strain nth1, stronger effect = lower value 0.973 | locus YDR069C, strain doa4, stronger effect = lower value 0.983 | locus YDR101C, strain arx1, stronger effect = lower value 1.02 | locus YDR137W, strain rgp1, stronger effect = lower value 0.973 | locus YDR159W, strain sac3, stronger effect = lower value 0.995 | locus YDR162C, strain NBP2, stronger effect = lower value 0.999 | locus YDR195W, strain ref2 0.994 | locus YDR297W, strain sur2, stronger effect = lower value 0.976 | locus YDR318W, strain mcm21, stronger effect = lower value 0.993 | locus YDR334W, strain swr1, stronger effect = lower value 0.985 | locus YDR335W, strain msn5, stronger effect = lower value 0.975 | locus YDR388W, stronger effect = lower value 1 | locus YDR392W, strain spt3, stronger effect = lower value 0.862 | locus YDR502C, strain sam2, stronger effect = lower value 0.995 | locus YEL003W, strain gim4, stronger effect = lower value 0.976 | locus YEL037C, strain rad23, stronger effect = lower value 0.973 | locus YEL061C, strain CIN8 (second series), stronger effect = lower value 0.977 | locus YEL061C, strain CIN8, stronger effect = lower value 1 | locus YER015W, strain faa2, stronger effect = lower value 0.983 | locus YER016W, strain bim1, stronger effect = lower value 0.976 | locus YER110C, stronger effect = lower value 1.01 | locus YER111C, strain swi4, stronger effect = lower value 0.963 | locus YER155C, strain BEM2 (second series), stronger effect = lower value 0.926 | locus YER155C, strain BEM2, stronger effect = lower value 0.998 | locus YER167W, strain BCK2, stronger effect = lower value 1 | locus YFR010W, strain ubp6, stronger effect = lower value 0.972 | locus YGL078C, strain dbp3, stronger effect = lower value 1 | locus YGL086W, strain mad1, stronger effect = lower value 1.03 | locus YGL167C, strain pmr1, stronger effect = lower value 0.977 | locus YGL173C, strain kem1, stronger effect = lower value 0.978 | locus YGL227W, strain vid30, stronger effect = lower value 0.988 | locus YGL240W, strain doc1, stronger effect = lower value 0.989 | locus YGL248W, strain PDE1, stronger effect = lower value 1.01 | locus YGL253W, strain hxk2, stronger effect = lower value 0.961 | locus YGR078C, strain PAC10, stronger effect = lower value 1.02 | locus YGR135W, strain pre9, stronger effect = lower value 0.979 | locus YGR229C, strain SMI1, stronger effect = lower value 0.983 | locus YGR252W, strain gcn5, stronger effect = lower value 0.893 | locus YHR013C, strain ard1, stronger effect = lower value 0.955 | locus YHR027C, strain rpn1, stronger effect = lower value 0.994 | locus YHR030C, strain SLT2, stronger effect = lower value 1.01 and 1 | locus YHR079C, strain IRE1 (second series), stronger effect = lower value 1.01 | locus YHR079C, strain IRE1, stronger effect = lower value 1.01 | locus YHR094C, strain hxt1, stronger effect = lower value 1.01 | locus YHR129C, strain ARP1, stronger effect = lower value 1 | locus YHR142W, strain chs7, stronger effect = lower value 0.918 | locus YHR200W, strain rpn10, stronger effect = lower value 0.993 | locus YIL066C, strain RNR3, stronger effect = lower value 0.979 | locus YIL073C, strain SPO22, stronger effect = lower value 1.05 | locus YIL125W, strain kgd1, stronger effect = lower value 1.01 | locus YIR030C, strain dcg1, stronger effect = lower value 1.01 | locus YJL092W, strain hpr5, stronger effect = lower value 0.976 | locus YJL095W, strain BCK1 (second series), stronger effect = lower value 0.978 | locus YJL095W, strain BCK1, stronger effect = lower value 1.04 and 1 | locus YJL115W, strain asf1, stronger effect = lower value 0.984 | locus YJL129C, strain trk1, stronger effect = lower value 0.939 | locus YJL134W, strain LCB3, stronger effect = lower value 1 | locus YJL154C, strain vps35, stronger effect = lower value 0.98 | locus YJL164C, strain tpk1, stronger effect = lower value 0.972 | locus YJL166W, strain qcr8, stronger effect = lower value 0.969 | locus YJL168C, strain set2, stronger effect = lower value 1 | locus YJL187C, strain SWE1 (second series), stronger effect = lower value 1.02 | locus YJL187C, strain SWE1, stronger effect = lower value 0.981
